According to PubChem BioAssay (NCATS):
Records with an inconclusive call do not appear. Calls of active or inactive are those of the source. Calls follow the shape of the dose curve; as a rule, active = well fitted curve in the direction sought with a large enough effect; inconclusive = small, poorly fitted or top-dose-only effect, or another doubt; inactive = no such curve, though single readings can be large; an effect the other way counts as inactive or inconclusive.

Biological target: DNA dC->dU-editing enzyme APOBEC-3G (Homo sapiens) (UniProt Q9HC16)
Test: qHTS for inhibitors of Vif-A3G interactions: Validation (AID 588379)
Conditions: Vif-A3G protein interaction assay; series mostly up to 46.1 µM
In short: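 Yellow fluorescence (Ex 488, Em 500-530) of Vif-coexpressing HeLa A3G-eYFP cells, scanned by Acumen cytometer, reports blocked A3G degradation. Cells plated at 700/well overnight at 37 deg C before compound addition, then a further overnight compound incubation at 37 deg C.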

Chain of DNA dC->dU-editing enzyme APOBEC-3G (Homo sapiens) (Q9HC16 whole entry, looked up): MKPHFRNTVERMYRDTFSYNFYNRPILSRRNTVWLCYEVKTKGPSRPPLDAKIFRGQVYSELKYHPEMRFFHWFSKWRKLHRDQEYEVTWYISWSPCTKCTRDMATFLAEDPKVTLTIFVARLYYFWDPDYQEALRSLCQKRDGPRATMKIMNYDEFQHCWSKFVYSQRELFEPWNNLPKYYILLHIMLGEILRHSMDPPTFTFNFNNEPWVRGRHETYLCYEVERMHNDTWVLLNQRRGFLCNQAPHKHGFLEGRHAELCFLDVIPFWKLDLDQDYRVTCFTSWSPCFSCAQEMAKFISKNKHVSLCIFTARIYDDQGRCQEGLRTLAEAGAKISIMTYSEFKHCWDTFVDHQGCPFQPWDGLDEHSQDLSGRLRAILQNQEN

Potency, inactive:
CC#C[C@]1(O)CC[C@H]2[C@@H]3CCC4=CC(=O)CCC4=C3[C@H](c3ccc(N(C)C)cc3)C[C@@]21C
CC(C)NC[C@@H](O)COc1cccc2[nH]ccc12
COc1cc([C@@H]2c3cc4c(cc3[C@@H](O[C@@H]3O[C@H]5CO[C@@H](C)O[C@@H]5[C@@H](O)[C@H]3O)[C@@H]3COC(=O)[C@@H]23)OCO4)cc(OC)c1O
COc1ccc2[nH]cc(CC(N)C(=O)O)c2c1 (stereo not given)
CC(=O)N[C@@H](C(=O)O)C(C)(C)SN=O
Cc1c(-c2ccc(Cl)cc2)noc1C1CCN(CCc2ccccc2)CC1

Test system: Zika virus NS2B-NS3 protease
Test: Primary screen GU AMC qHTS for Zika virus inhibitors (AID 1347154); also: nearly all actives have a fitted effect of over 70% in size
Conditions: Zika NS2B-NS3 unlinked protease, AMC fluorogenic substrate; series mostly up to 54.1 µM
In short: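 Fluorogenic AMC-substrate cleavage by noncovalent NS2B-NS3 protease complex (25 nM, pH 8.0 Tris buffer with Tween 20) followed for 15 minutes at room temperature (~20% conversion). Percent inhibition from ex340/em450 signal change, fitted by 4-parameter Hill equation.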

Potency, inactive:
c1ccc(N2CCN(Cc3nc4ccccc4[nH]3)CC2)nc1
CO[C@]1(C2=NCCN2)COc2ccccc2O1
O=C1C=CC(=O)C2=C1C1c3ccccc3C2c2ccccc21
CCNCCCNCCCNCCCNCC
CCCCCCCCCCCC(=O)O[C@H](CC(=O)O)C[N+](C)(C)C
CCN(CC)CCCCC1CCN(CC(=O)N2c3ccccc3C(=O)Nc3cccnc32)CC1
OC[C@H]1OC([S-])[C@H](O)[C@@H](O)[C@H]1O.[Au+] (stereo not given in full)
c1ccc(CN2CCC3(CCc4ccccc43)CC2)cc1
CC(C)(C)NC[C@H](O)c1ccc(O)c(CO)c1
C[C@H](CCC(=O)O)[C@H]1CCC2C3CC[C@@H]4C[C@H](O)CC[C@]4(C)C3CC[C@@]21C (stereo not given in full)
Cc1c(C(=O)NN2CCOCC2)nn(-c2ccc(Cl)cc2Cl)c1-c1ccc(I)cc1
CC1OC(OC2C(CO)OC(OC3C(CO)OC(O)C(O)C3O)C(O)C2O)C(O)C(O)C1NC1C=C(CO)C(O)C(O)C1O (stereo not given)
CCN(CC)c1ncnc2c1ncn2[C@@H]1O[C@@H](COP(=O)(O)OP(=O)(O)C(Br)(Br)P(=O)(O)O)[C@H](O)[C@H]1O
CCCN(CCC)C[C@@H]1CCCCN1CCNC(=O)N1c2ccccc2C(=O)Nc2cccnc21
Cc1ccc(/C(=C/CN2CCCC2)c2ccccn2)cc1
CCN(CC)C[C@@H]1CCCCN1CC(=O)N1c2ccccc2C(=O)Nc2cccnc21
Fc1ccc(C(c2ccc(F)cc2)N2CCN(C/C=C\c3ccccc3)CC2)cc1
N#C/C(=C\c1ccc(O)c(O)c1)C(N)=O
C[C@H](N)C(=O)O
OC(CN1CCNCC1)Cn1c2ccc(Br)cc2c2cc(Br)ccc21 (stereo not given)
CC(=O)Nc1ccc(OC[C@@H](O)CNC(C)C)cc1
CCOC(=O)C1=C(C)NC(c2ccccc2)=C(C(=O)OCc2ccc([N+](=O)[O-])cc2)[C@@H]1C#Cc1ccccc1
CC(=O)N(O)[C@@H]1c2cc(C#N)ccc2OC(C)(C)[C@H]1O
N[C@@H](Cn1cc(I)c(=O)n(Cc2ccc(C(=O)O)cc2)c1=O)C(=O)O
COc1ccccc1N1CCN(C[C@@H](O)COc2cccc3ccccc23)CC1
CS(=O)(=O)Nc1c(O)ccc2c1CCC[C@H]2C1=NCCN1
N[C@@H](C(=O)O)c1ccc(C(=O)O)cc1
CC#C[C@]1(O)CC[C@H]2[C@@H]3CCC4=CC(=O)CCC4=C3[C@H](c3ccc(N(C)C)cc3)C[C@@]21C
CC(=O)[C@H]1CC[C@H]2C3CC=C4C[C@@H](O)CC[C@]4(C)C3CC[C@]12C (stereo not given in full)
CC(C)NC[C@@H](O)COc1cccc2[nH]ccc12
COc1cc([C@@H]2c3cc4c(cc3[C@@H](O[C@@H]3O[C@H]5CO[C@@H](C)O[C@@H]5[C@@H](O)[C@H]3O)[C@@H]3COC(=O)[C@@H]23)OCO4)cc(OC)c1O
COc1cc(C=O)c([N+](=O)[O-])cc1OC
COc1ccc2[nH]cc(CC(N)C(=O)O)c2c1 (stereo not given)
O=C1c2ccccc2CCC1CNCCc1ccc(O)cc1 (stereo not given)
CC(=O)N(OCc1ccccc1)[C@@H]1c2cc(C#N)ccc2OC(C)(C)[C@H]1O
CN1c2cc3c(cc2N=C(c2ccc(C(=O)O)cc2)c2ccccc21)C(C)(C)CCC3(C)C
CCOC(=O)C1CSC(Cc2ccc(OCc3ccc([N+](=O)[O-])cc3)cc2)N1 (stereo not given)
C/C=C1\C2C=C(C)CC1(N)c1ccc(=O)[nH]c1C2 (stereo not given)
CC(=O)N[C@@H](C(=O)O)C(C)(C)SN=O
Cc1c(-c2ccc(Cl)cc2)noc1C1CCN(CCc2ccccc2)CC1

Test system: not listed separately
Test: Primary qHTS for small molecule stabilizers of the endoplasmic reticulum resident proteome: Secreted ER Calcium Modulated Protein (SERCaMP) assay (AID 1508630)
Conditions: SH-SY5Y GLuc-SERCaMP (Gaussia luciferase released on ER calcium loss) secretion, thapsigargin, luminescence; series mostly up to 38.4 µM
In short: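 The SH-SY5Y reporter protocol was run at 3 concentrations up to 38.3 uM (primary) or 11 concentrations (follow-up): 16 h compound, 100 nM thapsigargin for 4 h, then extracellular luciferase luminescence.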

Potency, inactive:
c1ccc(N2CCN(Cc3nc4ccccc4[nH]3)CC2)nc1
O=C1C=CC(=O)C2=C1C1c3ccccc3C2c2ccccc21
CCN(CC)CCCCC1CCN(CC(=O)N2c3ccccc3C(=O)Nc3cccnc32)CC1
OC[C@H]1OC([S-])[C@H](O)[C@@H](O)[C@H]1O.[Au+] (stereo not given in full)
c1ccc(CN2CCC3(CCc4ccccc43)CC2)cc1
C[C@H](CCC(=O)O)[C@H]1CCC2C3CC[C@@H]4C[C@H](O)CC[C@]4(C)C3CC[C@@]21C (stereo not given in full)
Cc1c(C(=O)NN2CCOCC2)nn(-c2ccc(Cl)cc2Cl)c1-c1ccc(I)cc1
CC1OC(OC2C(CO)OC(OC3C(CO)OC(O)C(O)C3O)C(O)C2O)C(O)C(O)C1NC1C=C(CO)C(O)C(O)C1O (stereo not given)
CCN(CC)c1ncnc2c1ncn2[C@@H]1O[C@@H](COP(=O)(O)OP(=O)(O)C(Br)(Br)P(=O)(O)O)[C@H](O)[C@H]1O
CCN(CC)C[C@@H]1CCCCN1CC(=O)N1c2ccccc2C(=O)Nc2cccnc21
OC(CN1CCNCC1)Cn1c2ccc(Br)cc2c2cc(Br)ccc21 (stereo not given)
CCOC(=O)C1=C(C)NC(c2ccccc2)=C(C(=O)OCc2ccc([N+](=O)[O-])cc2)[C@@H]1C#Cc1ccccc1
CC(=O)N(O)[C@@H]1c2cc(C#N)ccc2OC(C)(C)[C@H]1O
CC#C[C@]1(O)CC[C@H]2[C@@H]3CCC4=CC(=O)CCC4=C3[C@H](c3ccc(N(C)C)cc3)C[C@@]21C
CC(=O)[C@H]1CC[C@H]2C3CC=C4C[C@@H](O)CC[C@]4(C)C3CC[C@]12C (stereo not given in full)
COc1cc([C@@H]2c3cc4c(cc3[C@@H](O[C@@H]3O[C@H]5CO[C@@H](C)O[C@@H]5[C@@H](O)[C@H]3O)[C@@H]3COC(=O)[C@@H]23)OCO4)cc(OC)c1O
COc1cc(C=O)c([N+](=O)[O-])cc1OC
COc1ccc2[nH]cc(CC(N)C(=O)O)c2c1 (stereo not given)
O=C1c2ccccc2CCC1CNCCc1ccc(O)cc1 (stereo not given)
CC(=O)N(OCc1ccccc1)[C@@H]1c2cc(C#N)ccc2OC(C)(C)[C@H]1O
CN1c2cc3c(cc2N=C(c2ccc(C(=O)O)cc2)c2ccccc21)C(C)(C)CCC3(C)C
CCOC(=O)C1CSC(Cc2ccc(OCc3ccc([N+](=O)[O-])cc3)cc2)N1 (stereo not given)
C/C=C1\C2C=C(C)CC1(N)c1ccc(=O)[nH]c1C2 (stereo not given)
Cc1c(-c2ccc(Cl)cc2)noc1C1CCN(CCc2ccccc2)CC1
